The campaign covered roughly 1,300 compounds. About 380 (29%) were called active. Not shown: some 37% with an inconclusive outcome. Calls follow the shape of the dose curve; as a rule, active = well fitted inhibition curve with a large enough effect; inconclusive = small, poorly fitted or top-dose-only effect; inactive = flat fitted curve, though single readings scatter. This is one part of the list.
Target: Thyrotropin receptor (Homo sapiens) (UniProt P16473)
Assay: qHTS for antagonists of the Thyroid Stimulation Hormone Receptor: Hit Validation in Primary Screen; also: nearly all actives have a fitted effect of over 80% in size;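 as to activity change, negative = inhibition: cAMP by competitive HTRF where cellular cAMP lowers the 665 nm FRET signal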
Conditions: TSHR-expressing cells, cAMP antagonist mode; series mostly up to 58 µM; activity change, negative = inhibition: at the top concentration
How it was run: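 TSHR-expressing cells were pretreated with compound, then stimulated with TSH at EC80 (4nM final) for 2 hours at 37 deg C. Cellular cAMP measured by competitive HTRF (anti-cAMP cryptate, cAMP-d2) after 30 min at room temperature.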
% is scaled to controls: 0 for no effect and ±100 for the full control effect; potency is read from the fitted curve at half-maximal effect.

Chain of Thyrotropin receptor (Homo sapiens) (P16473 whole entry, looked up): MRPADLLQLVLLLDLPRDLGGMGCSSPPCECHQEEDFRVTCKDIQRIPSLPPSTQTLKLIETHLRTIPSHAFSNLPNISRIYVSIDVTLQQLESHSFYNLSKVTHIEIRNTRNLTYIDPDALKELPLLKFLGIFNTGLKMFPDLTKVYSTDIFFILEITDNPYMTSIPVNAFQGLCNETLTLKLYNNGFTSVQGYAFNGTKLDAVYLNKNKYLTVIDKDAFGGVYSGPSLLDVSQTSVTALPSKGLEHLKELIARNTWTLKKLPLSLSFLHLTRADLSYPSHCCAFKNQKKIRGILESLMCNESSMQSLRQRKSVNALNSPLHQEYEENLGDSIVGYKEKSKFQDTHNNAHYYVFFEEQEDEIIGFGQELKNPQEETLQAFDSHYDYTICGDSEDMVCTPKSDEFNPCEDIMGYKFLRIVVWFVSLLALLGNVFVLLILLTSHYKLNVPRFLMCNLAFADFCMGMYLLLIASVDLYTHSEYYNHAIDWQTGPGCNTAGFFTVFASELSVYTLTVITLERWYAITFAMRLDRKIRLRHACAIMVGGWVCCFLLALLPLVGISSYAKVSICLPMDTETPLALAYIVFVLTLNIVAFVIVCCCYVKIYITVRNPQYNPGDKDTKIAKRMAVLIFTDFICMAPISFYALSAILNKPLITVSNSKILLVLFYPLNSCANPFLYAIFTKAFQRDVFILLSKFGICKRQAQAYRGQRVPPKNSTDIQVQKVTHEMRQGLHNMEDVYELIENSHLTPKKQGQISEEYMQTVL

Potency, active:
O=C(/C=C/c1cccc(Cl)c1)c1ccc([N+](=O)[O-])o1 26.9 µM, C#C[C@]1(OC(C)=O)CCC2C3CCC4=CC(=O)CC[C@@H]4C3CC[C@@]21C (stereo partly drawn) 13.5 µM, COc1ccc(-c2csc(NC(=O)c3ccccc3NS(=O)(=O)c3ccc(C)cc3)n2)cc1 3.38 µM, COc1cc(C(C)=O)ccc1OCC(=O)Nc1ccc(C)c(S(=O)(=O)N2CCCCCC2)c1 19 µM, C=CCn1c(SCC(=O)c2cccs2)nc2sc(CC)cc2c1=O 21.3 µM, Nc1ccccc1N=Cc1ccc(-c2cccc(Cl)c2)o1 37.9 µM, CCCC(=O)OCCNc1cc(Sc2nc3ccccc3[nH]2)c2nonc2c1[N+](=O)[O-] 23.9 µM, O=C1/C(=C\c2cc([N+](=O)[O-])ccc2O)SC(=S)N1Cc1ccc(Cl)cc1 2.69 µM, O=S(=O)(Nc1cc(Cl)ccc1-n1cncn1)c1cc(Br)ccc1Br 15.1 µM, Cc1nnc(Sc2cc(NCCCO)c([N+](=O)[O-])c3nonc23)s1 33.8 µM, CCC(=O)NC1=C(Cl)C(=O)C(NC(=O)CC)=C(Cl)C1=O 30.1 µM, Cc1cc(C)c(S(=O)(=O)c2c(C)cccc2C)c(Cl)n1 23.9 µM, O=C(O)c1ccc(NC2=C(Cl)C(=O)c3ccccc3C2=O)cc1 30.1 µM, Cc1ccc(NC(=O)c2ccccc2NS(=O)(=O)c2ccc(F)cc2)cc1S(=O)(=O)N1CCCCC1 3.79 µM, CC(=O)c1ccc(S(=O)(=O)N2CCN(CCOc3ccc(Br)cc3)CC2)cc1 30.1 µM, COc1ccc(-c2nn(-c3ccccc3)cc2/C=N/NC(=O)c2ccc(Br)o2)cc1 9.53 µM, O=S(=O)(Nc1cccnc1)c1ccc(Br)c2ccccc12 26.9 µM, COc1ccc(NC(=O)/C(Cl)=C(/Cl)S(=O)Cc2ccccc2Cl)cn1 (stereo not drawn) 21.3 µM, Cc1sc(N/N=C/c2cccnc2)nc1-c1ccccc1 23.9 µM, C=CCN1C(=O)/C(=C/c2ccc(OC(C)=O)c(OCC)c2[N+](=O)[O-])SC1=S 7.57 µM, Cc1c(N=Nc2c(-c3ccc([N+](=O)[O-])cc3)[nH]n(C(N)=S)c2=O)cccc1[N+](=O)[O-] 3.79 µM, Cc1ccccc1-n1sc2cc(F)ccc2c1=O 19 µM, O=C(Nc1cccc(Cl)c1)c1cc(N=Nc2ccc([N+](=O)[O-])cc2Cl)ccc1O 0.478 µM

Activity change, negative = inhibition, inactive:
O=C(O)c1ccc(S(=O)(=O)N(Cc2ccccc2)Cc2ccccc2)cc1 -7.63%, CCc1ccc(-c2nnn(CCC(=O)OC)n2)cc1 -0.749%, COc1ccccc1N1CCN(C(=O)CCC(=O)N2CCN(c3ccc(F)cc3)CC2)CC1 -12.6%, O=C(c1ccco1)N1N=C(C2CCCCC2)CC1(O)C(F)(F)F (stereo not drawn) -1.58%, Cc1[nH]n(C)c(=O)c1C(=O)c1c(-c2c(Cl)cccc2Cl)noc1C -5.39%, Cc1cc(C)n2nc(SCC(=O)Nc3ccccc3C)nc2n1 0.49%, O=C(Nc1cccc2ccccc12)c1ccccc1 -10.5%, Cc1cccc(C)c1OCCCn1ccnc1 -4.81%, O=C(CSc1ccc2nnc(CCNC(=O)c3ccccc3)n2n1)NCc1ccc(F)cc1 -0.864%, O=C1NC(=O)/C(=C/c2ccccc2Oc2ccc(Cl)cc2)S1 -8.27%, CC1=C(C(=O)N2CCCC(N3CCN(c4ccccc4C)CC3)C2)OCCO1 (stereo not drawn) -5.88%, CCOc1cc(C(=O)NC2CC(C)(C)NC(C)(C)C2)cc(OCC)c1OCC -5.01%, O=C1OC(CC(=O)N(Cc2nnc(-c3ccc(Cl)cc3)o2)C2CC2)c2ccccc21 (stereo not drawn) -6.17%, COc1cccc(CNC(=O)CN2C(=O)CSc3ccc(S(=O)(=O)N4CCOCC4)cc32)c1 -5.82%, CCOc1ccccc1-n1c(=S)sc2c(=O)n(-c3ccc(F)cc3)c(SCC(=O)O)nc21 -3.34%, COc1ccc(C2c3ccc(O)cc3Oc3ncn(Cc4ccco4)c(=N)c32)cc1 (stereo not drawn) -6.31%, CC(C)Oc1ccc(C(=O)NCCNC(=O)c2ccco2)cc1 -4.87%, Cc1cc(C)cc(OC(C)C(=O)NCCCn2ccnc2)c1 (stereo not drawn) -1.84%, CC(C)Cc1ccc(C(C)C(=O)Nc2nccs2)cc1 (stereo not drawn) -12.1%, Cc1cccc(OCc2nnc(SCC(=O)N3c4ccccc4CCc4ccccc43)o2)c1 -4.87%, CC(C)C(=O)Nc1c(-c2ccc(Cl)cc2)c(=O)c2ccccc2n1C -7.38%, COc1ccc(NC(=O)c2ccc3ccccc3n2)cc1S(=O)(=O)Nc1ccccc1Cl -2.39%, O=C(NCCN1CCOCC1)c1c(Cl)cccc1Cl -6.48%, CN(C)c1ccc(NC(=O)Oc2ccccc2)cc1 -7.4%, CCOc1cc(NC(=O)C2CC2)c(OCC)cc1NC(=O)c1cccc(F)c1 -9.28%, CCc1cc(CNC(=O)CC2C(=O)NCCN2Cc2ccc(-c3ccccc3)cc2)on1 (stereo not drawn) -10.3%, CS(=O)(=O)N(Cc1ccccc1)c1ccc(C(=O)N2CCN(c3cccc(Cl)c3)CC2)cc1 -7.49%, O=C(Nc1nnc(S(=O)(=O)N2CCCC2)s1)c1ccccc1F -9.65%, Cc1nc(SCC(=O)N2CCN(c3ccccc3)CC2)n[nH]1 -6.86%, CC(C)COc1cccc(-c2cc(C(=O)Nc3ccon3)c3ccccc3n2)c1 -9.56%, CC1CC(=O)N(c2ccc(C(C)C)cc2)C(=O)C1 -1.5%, O=C(NCCc1ccccc1)c1cc2ccccc2oc1=O -2.82%, O=C(N[C@H]1C/C=C\C(c2cccc(F)c2)N(Cc2ccccc2)C(=O)C1)OCC1c2ccccc2-c2ccccc21 (stereo partly drawn) -5.96%, Cc1ccc(NC(=O)CCc2nnc3ccc(NCc4ccco4)nn23)nc1 -7.92%, COc1ccc(CNC(=O)CCS(=O)(=O)c2cc3c(cc2Cl)NC(=O)CO3)cc1 -4.93%, CCOC(=O)c1[nH]c2cc(OC)c(OC)cc2c1NC(=O)c1ccc2c(c1)OCO2 -2.79%, COCCCn1c(=O)c2sccc2n(Cc2cccc(C)c2)c1=O -8.56%, CCOC(=O)C1(CCOc2ccccc2)CCN(Cc2cccc(OC)c2O)CC1 1.47%, CC(=O)N1CCc2cc(Br)cc(S(=O)(=O)N3CCC(C(=O)O)CC3)c21 -11.2%, CC(C)(C)C(=O)NC(=S)NNC(=O)c1ccc(-c2ccccc2)cc1 -18.8%

From PubChem BioAssay AID602292 (National Center for Advancing Translational Sciences (NCATS), 2012)
